Compound activity from PubChem BioAssay.
Most compounds without a hit are left out; they make up all but 2.4% or so of the library.
Apoferritin bind: qHTS Assay for Identification of Novel General Anesthetics; Potency, µM (top dose mostly 77.5 µM), for the others: at the highest dose activity change, negative = displacement, actives largely listed as inhibitors; 350,000 compounds, 0.074% hits; Ferritin light chain (Equus caballus), P02791; apoferritin/1-aminoanthracene competitive binding, fluorescence; further: on the % scale 0 is the no-effect control and ±100 the full control effect; nearly all actives have a fitted effect of over 20% in size
Target sequence (P02791 2-175 limits assumed): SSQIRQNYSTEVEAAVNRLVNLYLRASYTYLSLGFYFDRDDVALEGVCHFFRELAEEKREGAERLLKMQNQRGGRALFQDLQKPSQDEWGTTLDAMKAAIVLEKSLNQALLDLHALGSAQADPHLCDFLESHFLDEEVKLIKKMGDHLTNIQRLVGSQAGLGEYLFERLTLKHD
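In PBS, apoferritin at 10 uM is loaded with 1-AMA from a 50% saturated solution. After 10 min of compound exposure at ambient temperature, reduced 535 nm fluorescence indicates probe displacement.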
TGFb inhibitor: qHTS for Inhibitors of TGF-b | HepG2 CAGA-GFP TGF-b/SMAD3 reporter, GFP fluorescence, 18 h; TGF-beta stimulated, 500 pg/mL final | Potency, µM (doses to about 46.1 µM), without a hit: at the top dose activity, negative = inhibition, most hits filed as inhibitors | 410,000 compounds, 1.2% hits | AID 588855, 2011; further: on the % scale 0 is the no-effect control and ±100 the full control effect; nearly all actives have a fitted effect of over 65% in size
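Per well, imaged GFP fluorescence of HEPG2 CAGA-GFP cells gives the signal; cells get compound, then TGF-beta (500 pg/mL final), 18 h at 37 degrees C; %Activity versus -TGF-beta and +DMSO controls.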
HepG2 tox-1: qHTS for Inhibitors of TGF-b: Cytotox Counterscreen; HepG2 CAGA-GFP viability, ATP luminescence, 18 h; Potency, µM (highest dose often 46.1 µM), inactives show at the top dose activity change, negative = cytotoxicity, actives largely listed as cytotoxic; 410,000 compounds, 0.76% hits; AID 588856, 2011
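CellTiter-Glo luminescence gave cytotoxicity after 18 hours at 37 degrees C. The cells were HepG2 CAGA-GFP in 1% FBS DMEM, stimulated with 500 pg/mL TGF-beta after compound addition. %Activity was normalised to no-cell wells (complete cell-killing) and DMSO (no toxicity), and curves were fitted and classified.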
ATXN2 expr inh: Primary qHTS for Inhibitors of ATXN expression | HEK-293 ATXN2-luciferase reporter, luminescence, 24 h | Potency, µM (highest dose often 57 µM), without a hit: top-dose activity change, negative = inhibition, most hits filed as inhibitors | 360,000 compounds, 0.72% hits | AID 1745845, 2022; further: on the % scale 0 is the no-effect control and ±100 the full control effect; nearly all actives have a fitted effect of over 55% in size
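qHTS (up to 57 uM final) was run with 24 h compound exposure of reporter cells at 37 °C. Each well was multiplexed: SteadyGlo luminescence measured ATXN2-luciferase expression after a fluorogenic Gly-Phe-AFC viability readout (25 uM final).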
ATXN viability: Viability Counterscreen for Primary qHTS for Inhibitors of ATXN expression | S2 cells (HEK-293 line with an ATXN2-luciferase reporter) viability, CellTiter-Fluor protease fluorescence, 24 h | 400,000 compounds, 0.49% hits | Potency, µM (titrated, usually from 56.7 µM), actives largely listed as cytotoxic | AID 651635, 2014; further: nearly all actives have a fitted effect of over 40% in size
TGFb CAGA inh: qHTS for Inhibitors of TGF-b: Confirmation of Cherry Picks; shares compounds with TGFb inhibitor; HepG2 CAGA-GFP TGF-b reporter, GFP fluorescence, 18 h; cells stimulated with TGF-beta, 500 pg/mL; Potency, µM (highest dose often 46.1 µM), without a hit: at the top dose activity, negative = inhibition, usual class: inhibitors; 1,600 compounds, 63% hits; AID 720534, 2013; further: on the % scale 0 is the no-effect control and ±100 the full control effect; nearly all actives have a fitted effect of over 65% in size
HepG2 tox-2: qHTS for Inhibitors of TGF-b: Cytotox Counterscreen for Cherry Picks | shares compounds with TGFb inhibitor | HepG2 CAGA-GFP viability, ATP luminescence, 18 h; cells stimulated with TGF-beta, 500 pg/mL | Potency, µM (top dose mostly 46.1 µM), without a hit: top-dose activity, negative = cytotoxicity, usual class: inhibitors | 1,600 compounds, 27% hits; further: on the % scale 0 is the no-effect control and ±100 the full control effect; nearly all actives have a fitted effect of over 70% in size
CCL64 TGFb inh: qHTS for Inhibitors of TGF-b: CCL64 Cells Orthogonal Assay for Cherry Picks; shares compounds with TGFb inhibitor; Potency, µM (series often up to 46.1 µM), inactives show at the top dose activity, negative = inhibition, hits mostly inhibitors; 1,600 compounds, 41% hits; AID 720536, 2013; CCL64 CAGA-GFP reporter, TGF-b stimulated, GFP fluorescence, 18 h; further: nearly all actives have a fitted effect of over 65% in size
COP TGFb inh: qHTS for Inhibitors of TGF-b: Hit Validation in HepG2 Cells using COP promoter; shares compounds with TGFb inhibitor; HepG2 COP-GFP TGF-b reporter, GFP fluorescence, 18 h; cells stimulated by added recombinant TGF-beta; Potency, µM (titrated, usually from 46.1 µM), for the others: top-dose activity, negative = inhibition, hits mostly inhibitors; 1,600 compounds, 3% hits; further: nearly all actives have a fitted effect of over 70% in size
Active calls of the source: *; i = inactive; ? = inconclusive; / = no result shown; ! = a repeat was not active. The call rests on the fitted dose curve; in most records, active means well fitted curve in the direction sought with a large enough effect; inconclusive means small, poorly fitted or top-dose-only effect, or another doubt; inactive means no such curve, though single readings can be large; an effect the other way counts as inactive or inconclusive. Potency means the concentration at half of the fitted maximal effect.

SMILES	Apoferritin bind	TGFb inhibitor	HepG2 tox-1	ATXN2 expr inh	ATXN viability	TGFb CAGA inh	HepG2 tox-2	CCL64 TGFb inh	COP TGFb inh
Cc1cc(/C=N/NC(N)=S)c(C)n1-c1ccc(Br)cc1	-4%	13µM*	-20%	-18%	?	10µM*	?	?	34%
COc1ccc(CCNC(=O)c2ccc(Br)cc2)cc1	-1%	2%	-3%	4%	i	/	/	/	/
O=C(CCn1cnc2ccccc2c1=O)NCc1ccccc1Cl	-1%	-5%	6%	7%	i	/	/	/	/
O=C1/C(=C/c2ccccc2[N+](=O)[O-])COc2ccccc21	?	7.9µM*	-23%	21µM*	24µM*	2.1µM*	10µM*	2.3µM*	4%
Cc1ccc(SCCNC(=O)c2ccc(C)c(S(=O)(=O)Nc3cccc(C)c3)c2)cc1	-2%	13µM*	-2%	?	?	?	?	?	52%
N#Cc1nc(Cl)c(Cl)c(NN)c1Cl	-12%	-25%	-22%	-14%	i	/	/	/	/
CCCCCOC(=O)c1[nH]c2c(c1C)C(=O)CC(c1ccco1)C2 (stereo not given)	-18%	0.79µM*	-6%	-28%	?	1.2µM*	-2%	0.23µM*	-13%
O=C1Cc2cc(S(=O)(=O)N3CCN(c4cccc(Cl)c4)CC3)ccc2N1	-22%	14%	-4%	-4%	i	/	/	/	/
O=C(NNc1nc2ccccc2s1)c1ccc(F)cc1	-9%	-11%	-58%	3%	i	/	/	/	/
[O-][N+]12CCCc3cccc(c31)CCC2	/	-18%	-4%	/	/	/	/	/	/
CC1CCCN(S(=O)(=O)c2ccc(S(=O)(=O)NC(C)c3cccs3)cc2)C1 (stereo not given)	?	?	-15%	-7%	i	?	-11%	3%	-4%
O=[N+]([O-])c1ccc2c(c1)C=C/C2=C/c1ccccc1	/	?	-36%	/	/	/	/	/	/
C[C@H](CO)N1C[C@H](C)[C@@H](CN(C)S(=O)(=O)c2ccc(Cl)cc2)Oc2ccc(NS(=O)(=O)c3ccccc3)cc2CC1=O	/	4.5µM*	3%	?	?	?	-11%	?	40%
CCCCCC(=O)Nc1cccc(C2=NOC3(C2)C[C@H](C(N)=O)N(C(=O)c2ccccc2C(=O)c2ccccc2)C3)c1 (stereo not given in full)	-19%	11µM*	-21%	-24%	i	?	-10%	?	3%
CC1CCN(C(=O)c2[nH]cnc2C(=O)NCc2ccc(CNC(=O)OC(C)(C)C)cc2)CC1	/	?	-7%	-4%	i	?	6%	0%	-6%
COCC(=O)Nc1cc(C(=O)N2CCc3sccc3C2)c2c(c1)nc(-c1ccncc1)n2C	/	/	/	/	i	/	/	/	/
CN(C)C(=O)C1C2NC(=S)N(c3cccc(Cl)c3)C1(C)Oc1ccc(Cl)cc12 (stereo not given)	-12%	-2%	-16%	2%	i	/	/	/	/
COc1ccc(Cn2nnnc2CN2CCC(c3nc4ccccc4s3)CC2)cc1	52%	1%	-21%	-25%	i	/	/	/	/
Cc1noc(C)c1COc1ccccc1C(=O)N(C)Cc1ccc(C(C)(C)C)cc1	/	11µM*	-26%	/	i	16µM*	?	?	44%
OCC1(Cc2ccccc2)CCN(Cc2cnc(-c3ccc(Cl)cc3)nc2)CC1	-20%	8.9µM*	16µM*	22%	i	-10%	?	0%	36%
Cc1c(/C=N\NC(=O)C2COc3ccccc3O2)c2ccccc2n1C (stereo not given)	-9%	8.9µM*	-2%	14%	?	5.8µM*	-13%	6.5µM*	-5%
Cc1ccc2nc3c(c(Nc4ccc5c(c4)OCCO5)c2c1)CCC3	5%	3.5µM*	-20%	-34%	?	?	?	?	78%
O=[N+]([O-])c1cccc2c(N3CCCC3)ccnc12	-16%	7.1µM*	5.6µM*	?	i	7.3µM*	16µM*	?	?
CC(C)(C)c1ccc(S(=O)(=O)N2CCC(c3nc4ccc(Cl)cc4[nH]3)CC2)cc1	-10%	20µM*	-28%	?	i	16µM*	?	?	46%
COc1ccc(C2=Nn3c(nnc3-c3ccc(OC)c(OC)c3)SC2)c(OC)c1	-21%	/	/	/	/	/	/	/	/
SMILES	Apoferritin bind	TGFb inhibitor	HepG2 tox-1	ATXN2 expr inh	ATXN viability	TGFb CAGA inh	HepG2 tox-2	CCL64 TGFb inh	COP TGFb inh
CC(NC(=O)C1CCCN1S(=O)(=O)c1ccccc1)c1ccccc1 (stereo not given)	-10%	?	-28%	-13%	i	?	7%	9%	1%
Cc1ccc2c(c1)c(=O)c(C(=O)c1ccc3c(c1)OCO3)cn2Cc1ccc(Cl)cc1	-17%	-6%	-10%	-27%	i	/	/	/	/
OC[C@H]1O[C@@H](OCCc2ccc(O)cc2)[C@H](O)[C@@H](O)[C@H]1O	/	/	/	-18%	i	/	/	/	/
COc1cccc2c1C(CO)N1C(C#N)C3CC(C(=O)O)C(C1C2)N3C (stereo not given)	-2%	1.3µM*	16%	0.28µM*	i	0.65µM*	0.52µM*	7.3µM*	-4%
COc1ccc(C2c3c(n(C)c4ccccc34)C(=O)N2CC(=O)Nc2ccccc2Cl)cc1 (stereo not given)	30%	0%	-16%	/	/	/	/	/	/
O=C(C[C@H]1C/C=C\CC[C@H](Cc2ccc(F)cc2)C(=O)O[C@@H](c2ccccc2)CNC1=O)N[C@@H](CO)Cc1ccccc1	/	7.1µM*	-114%	?	?	?	?	13µM*	25%
CC(=O)Oc1ccc2ccccc2c1C(NC(=O)Cc1ccccc1)c1ccccc1 (stereo not given)	-3%	10µM*	-36%	?	?	29µM*	?	?	65%
